In PubChem BioAssay AID2685 (National Center for Advancing Translational Sciences (NCATS), 2010):
In all, about 320,000 compounds went through this assay and about 2,100 (0.66%) were called active. Roughly 53% stayed inconclusive and do not appear here. The call rests on the fitted dose curve; in most records, active means well fitted inhibition curve with a large enough effect in the signal ratio, with a control signal flat (not every such curve was filed as active); inconclusive means small, poorly fitted or top-dose-only effect, or effect the other way, or a change in a side signal; inactive means flat fitted curve, though single readings scatter; the % refers to the signal ratio. The sample as a whole holds a higher share of actives than the screen did.

experiment: qHTS Assay for Lipid Storage Modulators in Drosophila S3 Cells; settings: BODIPY lipid droplet fluorescence, 18-24 h, cells fed with added oleic acid; cell number change: measured here: cell count max response; series mostly up to 46.1 µM;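 on cell number change: cells counted by Cell Tracker Red CMTPX staining in the red channel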
Procedure, shortened: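 Drosophila S3 cells got compounds at several concentrations plus oleic acid (400 uM solution). Laser-scanning cytometry with 488 nm excitation read lipid droplets at 500-530 nm and cells at 575-640 nm. Percent activity was relative to 20 uM Triacsin C.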
Potency means the concentration at half of the fitted maximal effect.

SMILES	Potency	cell number change [%]
CCC(C)(C)n1nnnc1C(c1ccc(N(C)C)cc1)N1CCN(C2CCCCC2)CC1 (stereo not drawn)	inactive	1.78
O=S(=O)(NCC(c1ccco1)N1CCN(c2ccccc2F)CC1)c1ccccc1 (stereo not drawn)	inactive	26.9
COC(=O)c1sccc1NS(=O)(=O)c1ccccc1[N+](=O)[O-]	inactive	-10.5
Cc1ccc(/C=N/N2CCN(Cc3ccc(Cl)cc3)CC2)o1	inactive	-6.6
O=C1NN(c2ccc(Cl)c(Cl)c2)C(=O)/C1=C/c1cccc(OC(=O)c2cccs2)c1	23.1 µM (active)	-11.7
CCOc1ccc(/C=N/NC2=NCCCCC2)cc1	inactive	8.72
COCCn1c(=S)[nH]c2cc(C(=O)NC(C)C)ccc2c1=O	inactive	–
CC(C)c1ccc(CN2C(=O)NC3(CCCCCC3)C2=O)cc1	18.4 µM (active)	2.7
COc1ccc(NS(=O)(=O)c2ccc(N3CCN(CCO)CC3)c([N+](=O)[O-])c2)cc1	10.3 µM (active)	-29.2
CCOC(=O)c1sc(NC(=O)CCc2ccccc2)nc1C	inactive	3.17
Cc1ccc(-n2ncc3c2CC(C)(C)CC3NC(=O)CCn2cncn2)cc1 (stereo not drawn)	inactive	-18.7
O=C1C=C(N2CCOCC2)c2ccccc2C1=O	4.11 µM (active)	-6.93
COc1ccc(CCNC(=O)C(NC(=O)OCc2ccccc2)C(C)C)cc1OC (stereo not drawn)	inactive	2.79
Cc1cc(C)c(OCCCCCNCCO)c(C)c1	25.9 µM (active)	-17.5
COc1ccccc1/C=C/C(=O)c1ccc(Cl)cc1	4.61 µM (active)	1.97
Cc1ccc(S(=O)(=O)N2CCC(C(=O)N[C@@H](C)C(=O)NCCc3ccccc3)CC2)cc1	inactive	4.36
CCOC(=O)c1sc(NC(C)=O)nc1C	inactive	–
O=[N+]([O-])c1ccc2c3n([n+]([O-])c2c1)CCN=C3c1ccc(Cl)cc1	inactive	12.6
Oc1ccccc1-n1c(-c2ccccc2)ccc1-c1ccccc1	2.06 µM (active)	-6.63
O=C(NCCc1cnn(-c2ccccc2)c1)c1cc(COc2c(F)cccc2F)on1	inactive	0.269
CC(C)c1ccc(NC2CCCN(C(=O)c3ccccc3-c3ncc[nH]3)C2)cc1 (stereo not drawn)	inactive	-18.8
CCn1c(C)nnc1SCC(=O)NC1CCCCCC1	inactive	-4.99
COc1ccc(-n2nc(C(=O)NCC(=O)N(C)Cc3ccccc3)c3ccccc3c2=O)c(OC)c1	inactive	9.58
O=C(NCCC1=CCCCC1)c1ccc(-n2cncn2)c([N+](=O)[O-])c1	inactive	-27
Cc1ccc(-c2csc3ncnc(SCC(=O)NCc4ccc5c(c4)OCO5)c23)cc1	inactive	-1.52
CN1CCN(c2ccccc2NC(=O)c2ccc(-c3ccc(Cl)c(Cl)c3)o2)CC1	inactive	–
CCc1cc(C(=O)N2CCCC(CCC(=O)N3CCN(c4ccccn4)CC3)C2)no1 (stereo not drawn)	inactive	-4.75
O=C(CSc1nc2ccccc2nc1N1CCCC1)Nc1ccc(F)cc1	inactive	7.49
